Assay results: the supplement of paper PMC10849652
The full data set covers some 7,900 targets. This sample favours those with a hit. About 0.6% of all pairs of compound and target were hits.

Each target was assayed with CCCS(=O)(=O)Nc1ccc(F)c(C(=O)c2c[nH]c3ncc(Cl)cc23)c1F (assay: log2 fold change, soluble protein after heating vs DMSO (PISA); higher = thermal stabilisation; K562 cells, 10 uM, 30 min; active = over 0.2 and 3.5 SD of the protein, either way, in both replicates (recomputed)).
Outline: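 K562 cells at 2×10^6 cells/mL were treated with 10 μM compound for 30 min. Aliquots were heated for 3 min across 48°C-58°C, pooled, and extracted in PBS with 0.5% NP-40 at 4°C; soluble protein was the supernatant after 21,000xg for 90 min. Soluble protein was quantified by TMTpro 16plex LC-MS/MS with channel sums equalised, and reported as log2 fold change in thermal stability against DMSO controls, with values from duplicates.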

Sequence of UniProt P36969 (P36969 whole entry, looked up): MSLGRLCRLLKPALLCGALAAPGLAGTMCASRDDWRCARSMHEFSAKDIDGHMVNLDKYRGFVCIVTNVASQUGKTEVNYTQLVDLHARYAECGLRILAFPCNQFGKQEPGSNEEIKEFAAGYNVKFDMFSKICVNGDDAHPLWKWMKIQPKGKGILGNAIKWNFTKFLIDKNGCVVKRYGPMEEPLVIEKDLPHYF
Sequence of UniProt Q9UJY4 (Q9UJY4 whole entry, looked up): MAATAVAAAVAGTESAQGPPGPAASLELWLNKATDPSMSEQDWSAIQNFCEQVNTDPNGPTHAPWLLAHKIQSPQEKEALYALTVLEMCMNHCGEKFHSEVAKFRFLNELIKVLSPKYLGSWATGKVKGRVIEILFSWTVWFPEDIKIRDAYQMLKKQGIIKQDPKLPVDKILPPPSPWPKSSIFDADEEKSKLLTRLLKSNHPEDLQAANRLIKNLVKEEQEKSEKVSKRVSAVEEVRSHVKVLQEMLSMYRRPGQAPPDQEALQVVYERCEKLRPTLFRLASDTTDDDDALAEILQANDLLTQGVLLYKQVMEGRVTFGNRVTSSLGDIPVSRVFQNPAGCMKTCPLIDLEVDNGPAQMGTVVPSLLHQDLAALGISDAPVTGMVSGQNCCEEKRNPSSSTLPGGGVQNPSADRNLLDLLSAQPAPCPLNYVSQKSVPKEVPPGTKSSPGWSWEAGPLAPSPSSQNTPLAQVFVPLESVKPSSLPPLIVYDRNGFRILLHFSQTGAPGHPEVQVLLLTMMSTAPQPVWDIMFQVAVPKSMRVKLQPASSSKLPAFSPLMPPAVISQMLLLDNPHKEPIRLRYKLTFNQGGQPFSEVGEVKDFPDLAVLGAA
Sequence of UniProt P49840 (P49840 whole entry, looked up): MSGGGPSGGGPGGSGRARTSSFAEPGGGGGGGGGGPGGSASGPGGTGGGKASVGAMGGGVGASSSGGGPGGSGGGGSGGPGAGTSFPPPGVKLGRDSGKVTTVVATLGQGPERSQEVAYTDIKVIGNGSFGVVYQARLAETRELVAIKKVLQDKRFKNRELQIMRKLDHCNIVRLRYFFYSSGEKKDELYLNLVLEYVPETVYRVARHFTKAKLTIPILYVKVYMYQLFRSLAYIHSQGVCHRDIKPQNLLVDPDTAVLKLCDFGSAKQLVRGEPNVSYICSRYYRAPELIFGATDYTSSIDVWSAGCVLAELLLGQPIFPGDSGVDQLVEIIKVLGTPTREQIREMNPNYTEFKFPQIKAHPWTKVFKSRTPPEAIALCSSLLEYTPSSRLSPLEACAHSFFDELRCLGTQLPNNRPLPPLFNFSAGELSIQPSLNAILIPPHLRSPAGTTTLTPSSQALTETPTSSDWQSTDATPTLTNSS
Sequence of UniProt P04035 (P04035 whole entry, looked up): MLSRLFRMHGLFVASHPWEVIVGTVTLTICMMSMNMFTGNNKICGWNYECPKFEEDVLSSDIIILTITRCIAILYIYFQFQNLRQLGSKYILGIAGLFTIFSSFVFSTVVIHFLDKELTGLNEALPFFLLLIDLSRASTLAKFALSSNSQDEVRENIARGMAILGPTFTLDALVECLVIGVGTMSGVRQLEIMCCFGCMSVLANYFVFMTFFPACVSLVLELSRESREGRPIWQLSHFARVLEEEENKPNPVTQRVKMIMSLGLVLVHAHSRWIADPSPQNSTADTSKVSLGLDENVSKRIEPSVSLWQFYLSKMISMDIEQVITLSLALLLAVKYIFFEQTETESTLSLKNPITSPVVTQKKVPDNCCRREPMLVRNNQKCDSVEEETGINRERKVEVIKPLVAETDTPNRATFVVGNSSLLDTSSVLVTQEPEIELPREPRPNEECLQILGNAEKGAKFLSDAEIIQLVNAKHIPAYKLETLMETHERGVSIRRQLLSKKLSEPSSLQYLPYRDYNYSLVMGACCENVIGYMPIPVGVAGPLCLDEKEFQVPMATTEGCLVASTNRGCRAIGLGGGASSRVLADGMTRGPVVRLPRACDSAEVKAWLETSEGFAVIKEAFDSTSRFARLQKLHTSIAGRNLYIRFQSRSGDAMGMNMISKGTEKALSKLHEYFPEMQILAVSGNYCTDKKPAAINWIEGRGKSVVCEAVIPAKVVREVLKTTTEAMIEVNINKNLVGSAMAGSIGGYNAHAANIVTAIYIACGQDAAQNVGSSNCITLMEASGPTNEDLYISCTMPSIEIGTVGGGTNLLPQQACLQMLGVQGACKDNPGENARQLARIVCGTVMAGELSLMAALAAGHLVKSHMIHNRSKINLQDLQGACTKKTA
Sequence of UniProt P07910 (P07910 whole entry, looked up): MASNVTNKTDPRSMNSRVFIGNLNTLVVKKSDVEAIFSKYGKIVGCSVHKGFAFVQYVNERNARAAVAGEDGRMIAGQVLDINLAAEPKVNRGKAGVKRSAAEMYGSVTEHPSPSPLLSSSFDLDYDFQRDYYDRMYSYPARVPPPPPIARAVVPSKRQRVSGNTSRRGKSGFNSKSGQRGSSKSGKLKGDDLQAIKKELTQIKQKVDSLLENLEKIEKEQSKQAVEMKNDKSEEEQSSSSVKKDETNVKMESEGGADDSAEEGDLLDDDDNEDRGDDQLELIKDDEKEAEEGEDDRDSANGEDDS
Sequence of UniProt Q96JB3 (Q96JB3 whole entry, looked up): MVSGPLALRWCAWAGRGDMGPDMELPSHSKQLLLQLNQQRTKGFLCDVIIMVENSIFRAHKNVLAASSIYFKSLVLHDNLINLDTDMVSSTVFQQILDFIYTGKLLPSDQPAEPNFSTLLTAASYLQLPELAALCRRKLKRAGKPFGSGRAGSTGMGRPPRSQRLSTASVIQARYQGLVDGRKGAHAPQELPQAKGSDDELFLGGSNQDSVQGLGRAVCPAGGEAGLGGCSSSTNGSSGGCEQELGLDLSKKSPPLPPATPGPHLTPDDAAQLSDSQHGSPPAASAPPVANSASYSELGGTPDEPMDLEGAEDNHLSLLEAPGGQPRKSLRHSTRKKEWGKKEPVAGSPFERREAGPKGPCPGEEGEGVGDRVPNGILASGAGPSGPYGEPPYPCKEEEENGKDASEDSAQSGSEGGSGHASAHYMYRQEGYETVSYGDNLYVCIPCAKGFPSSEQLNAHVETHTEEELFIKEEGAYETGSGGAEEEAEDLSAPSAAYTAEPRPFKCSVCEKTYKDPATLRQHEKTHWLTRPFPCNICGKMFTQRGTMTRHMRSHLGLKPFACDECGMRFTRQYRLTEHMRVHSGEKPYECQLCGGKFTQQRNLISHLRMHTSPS
Sequence of UniProt Q02790 (Q02790 whole entry, looked up): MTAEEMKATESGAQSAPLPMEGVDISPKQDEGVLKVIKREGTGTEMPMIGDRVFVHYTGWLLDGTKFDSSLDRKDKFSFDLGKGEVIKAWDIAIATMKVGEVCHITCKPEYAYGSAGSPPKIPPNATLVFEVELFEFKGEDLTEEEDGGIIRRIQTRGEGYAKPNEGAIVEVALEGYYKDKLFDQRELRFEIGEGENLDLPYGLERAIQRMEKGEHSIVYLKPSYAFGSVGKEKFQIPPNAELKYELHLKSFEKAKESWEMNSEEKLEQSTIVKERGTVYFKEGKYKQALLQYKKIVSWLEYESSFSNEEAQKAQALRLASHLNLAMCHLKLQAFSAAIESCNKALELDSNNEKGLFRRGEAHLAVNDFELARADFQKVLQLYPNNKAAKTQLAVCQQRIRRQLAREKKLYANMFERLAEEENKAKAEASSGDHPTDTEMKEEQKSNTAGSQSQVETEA
Sequence of UniProt Q7Z4H3 (Q7Z4H3 whole entry, looked up): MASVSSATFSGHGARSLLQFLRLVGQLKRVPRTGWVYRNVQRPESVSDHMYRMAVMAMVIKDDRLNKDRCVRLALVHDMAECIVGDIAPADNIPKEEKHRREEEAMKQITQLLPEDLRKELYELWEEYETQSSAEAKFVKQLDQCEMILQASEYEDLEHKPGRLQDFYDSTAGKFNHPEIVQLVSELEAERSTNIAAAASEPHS
Sequence of UniProt P06865 (P06865 whole entry, looked up): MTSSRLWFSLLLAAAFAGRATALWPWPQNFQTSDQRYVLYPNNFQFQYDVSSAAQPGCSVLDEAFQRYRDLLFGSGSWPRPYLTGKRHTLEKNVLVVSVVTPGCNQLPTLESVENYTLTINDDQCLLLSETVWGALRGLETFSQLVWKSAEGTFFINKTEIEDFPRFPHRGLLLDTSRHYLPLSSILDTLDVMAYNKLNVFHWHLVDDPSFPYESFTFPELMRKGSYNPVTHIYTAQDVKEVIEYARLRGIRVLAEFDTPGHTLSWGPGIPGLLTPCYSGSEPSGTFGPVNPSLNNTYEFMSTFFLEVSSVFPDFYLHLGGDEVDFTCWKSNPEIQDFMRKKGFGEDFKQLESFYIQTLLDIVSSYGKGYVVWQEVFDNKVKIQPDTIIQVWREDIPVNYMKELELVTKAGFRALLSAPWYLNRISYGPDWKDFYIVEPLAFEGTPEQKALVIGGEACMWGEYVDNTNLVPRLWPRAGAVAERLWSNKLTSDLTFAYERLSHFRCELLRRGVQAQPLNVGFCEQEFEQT
Sequence of UniProt P31943 (P31943 whole entry, looked up): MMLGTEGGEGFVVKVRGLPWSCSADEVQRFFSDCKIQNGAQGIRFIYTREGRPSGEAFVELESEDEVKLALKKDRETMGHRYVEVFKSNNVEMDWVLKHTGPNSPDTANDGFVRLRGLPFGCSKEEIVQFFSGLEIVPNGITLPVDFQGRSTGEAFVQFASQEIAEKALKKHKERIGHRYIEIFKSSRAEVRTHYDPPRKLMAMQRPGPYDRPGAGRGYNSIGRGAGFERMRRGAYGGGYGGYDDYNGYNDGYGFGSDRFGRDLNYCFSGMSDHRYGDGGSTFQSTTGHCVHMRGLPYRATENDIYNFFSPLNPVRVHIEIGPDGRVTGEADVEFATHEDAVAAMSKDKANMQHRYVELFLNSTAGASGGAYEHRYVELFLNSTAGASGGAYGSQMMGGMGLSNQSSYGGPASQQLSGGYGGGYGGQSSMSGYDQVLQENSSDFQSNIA
Sequence of UniProt O15347 (O15347 whole entry, looked up): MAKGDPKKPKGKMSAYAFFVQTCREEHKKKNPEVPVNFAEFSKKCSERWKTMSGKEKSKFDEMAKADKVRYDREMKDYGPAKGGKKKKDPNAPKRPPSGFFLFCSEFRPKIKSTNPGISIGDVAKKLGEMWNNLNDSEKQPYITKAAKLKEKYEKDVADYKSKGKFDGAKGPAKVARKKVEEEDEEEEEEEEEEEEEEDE

log2 fold change, inactive:
GNB2 (UniProt P62879) 0.036
GTF2B (UniProt Q00403) 0.167
GTF2E1 (UniProt P29083) 0.082
GPX4 (UniProt P36969) 0.005
HMGB3 (UniProt O15347) 0.011
GAPVD1 isoform 6 (UniProt Q14C86) 0.13
FNTB (UniProt P49356) -0.052
FKBP4 (UniProt Q02790) 0.06
IFRD1 (UniProt O00458) 0.058
IFT80 isoform 3 (UniProt Q9P2H3) 0.039
IFI30 (UniProt P13284) 0.183
GALNT1 (UniProt Q10472) -0.021
FUBP3 (UniProt Q96I24) 0.018
ICMT (UniProt O60725) -0.103
GCC2 (UniProt Q8IWJ2) 0.01
HIC2 (UniProt Q96JB3) 0.123
HRC (UniProt P23327) -0.097
HSD17B12 (UniProt Q53GQ0) -0.01
HMGCR isoform 3 (UniProt P04035) -0.04
GOLPH3 (UniProt Q9H4A6) 0.058
GEMIN5 (UniProt Q8TEQ6) 0.093
FUCA2 (UniProt Q9BTY2) -0.053
HNRNPH1 (UniProt P31943) 0.144
GNPAT (UniProt O15228) 0.045
GOPC (UniProt Q9HD26) -0.128
HPCAL1 (UniProt P37235) 0.005
GTF2A2 (UniProt P52657) -0.017
GSK3A (UniProt P49840) -0.003
HBQ1 (UniProt P09105) 0.004
HOOK3 (UniProt Q86VS8) -0.001
HEXA (UniProt P06865) -0.023
GGA2 (UniProt Q9UJY4) 0.017
HNRNPC isoform 2 (UniProt P07910) -0.191
H2AFX (UniProt P16104) 0.329
HDDC2 (UniProt Q7Z4H3) 0.034
